Records with an inconclusive call do not appear. Calls of active or inactive are those of the source. How the source made its calls, unless noted: active means hit-call score of the fitted dose curve at least 0.9, where 1 is the maximum; inactive means score below 0.9.
Molecular target: Norway rat Vesicular Monoamine Transporter (VMAT2), neurotransmitter transporter, Slc18a2 (gene 25549) (UniProt Q01827)
Sequence (Q01827 whole entry, looked up): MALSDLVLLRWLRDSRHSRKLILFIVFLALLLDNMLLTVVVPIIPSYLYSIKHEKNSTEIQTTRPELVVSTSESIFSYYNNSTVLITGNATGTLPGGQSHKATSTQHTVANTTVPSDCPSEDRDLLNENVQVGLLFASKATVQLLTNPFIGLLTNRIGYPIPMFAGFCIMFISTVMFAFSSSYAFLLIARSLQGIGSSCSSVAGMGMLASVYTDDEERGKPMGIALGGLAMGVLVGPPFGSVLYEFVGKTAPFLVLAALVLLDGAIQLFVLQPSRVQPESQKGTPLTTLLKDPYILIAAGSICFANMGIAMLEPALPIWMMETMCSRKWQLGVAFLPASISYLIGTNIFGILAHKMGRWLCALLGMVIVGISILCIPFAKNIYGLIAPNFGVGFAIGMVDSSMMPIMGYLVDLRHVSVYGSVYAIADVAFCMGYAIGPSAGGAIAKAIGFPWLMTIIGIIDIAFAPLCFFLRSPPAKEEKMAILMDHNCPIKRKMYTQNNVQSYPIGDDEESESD
Experiment: NVS_TR_rVMAT2: NovaScreen (NVS) Transporter Assay for Norway rat Vesicular Monoamine Transporter (VMAT2), neurotransmitter transporter (AID 2283376; active means hit-call score of the fitted dose curve at least 0.9, where 1 is the maximum;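 further: actives lower the bound radioligand signal below the DMSO level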)
How it was run: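 Tissue: rat forebrain extract. Format: competitive radioligand binding, cell-free. Timepoint: 1 h. Readout: filter radiodetection/scintillation. Screen: 25 uM in duplicate, then concentration series for actives. Baseline: DMSO.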
In the case of `CCN(CC)c1ccc(C=O)c(O)c1`, the outcome is reported as “inactive”. For `CC(=N[Si](C)(C)C)O[Si](C)(C)C`, the outcome was “inactive”. For `CC(=O)S[C@@H]1CC2=CC(=O)CC[C@]2(C)[C@H]2CC[C@@]3(C)[C@@H](CC[C@@]34CCC(=O)O4)[C@H]12`, the outcome was “inactive”. For `CCN(CC)c1ccc(N=Nc2ccccc2)cc1`, the outcome was “inactive”. For `CN1CCN(C)CC1`, the outcome was “inactive”. With `Cc1cc(F)ccc1-c1cc(N2CC[C@@H](O)[C@H]2CO)ncc1N(C)C(=O)C(C)(C)c1cc(C(F)(F)F)cc(C(F)(F)F)c1` the AC50 was 11.7 µM (active).

Test system: not listed separately
Experiment: ATG_M_32_XSP2: Attagene TRANS-FACTORIAL Multi-Species (XSP2) HepG2 Assay for M19 Transcription Factor (Internal Marker) (AID 2283826; active means hit-call score of the fitted dose curve at least 0.9, where 1 is the maximum)
How it was run: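 Transfected HepG2 (multiplexed GAL4-UAS reporters), 24 h chemical exposure, 3 nM 6-alpha-fluorotestosterone + 1.5 nM norgestrel added. RNA → oligo(dT) RT → PCR → 6-FAM primer extension → HpaI cut → CE. Fitted upward vs DMSO.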
In the case of `C=C1C[C@H]2[C@@H]3C=C(C)C4=CC(=O)CC[C@]4(C)[C@H]3CC[C@]2(C)[C@@]1(OC(C)=O)C(C)=O`, the outcome is reported as “inactive”. With `O=c1cc(-c2ccccc2)oc2cc(O)cc(O)c12` the outcome was “inactive”. For `C=CCc1cc(S(=O)(=O)c2ccc(O)c(CC=C)c2)ccc1O`, the outcome was “inactive”. With `COc1ccc(C(=O)c2ccccc2)c(O)c1` the outcome was “inactive”. In the case of `O=c1c(-c2ccc(O)cc2)coc2cc(O)ccc12`, the outcome is reported as “inactive”. For `c1ccc2c(c1)ccc1ccccc12`, the outcome was “inactive”.

Test system: not listed separately
Experiment: Tanguay_ZF_120hpf_MUSC: Oregon State University Tanguay Lab 120 Hour Post-fertilization zebrafish Assay for Muscle Malformation (AID 2284401)
How it was run: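 Dechorionated Tropical 5D wild-type zebrafish embryos exposed statically from 6 to 120 hpf at 28C, one per well, in 0.64% DMSO. Muscle malformation scored present/absent by brightfield microscopy at 120 hpf, fitted against DMSO.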
With `NC(=O)C(F)(F)C(F)(F)C(F)(F)C(F)(F)C(F)(F)C(F)(F)C(F)(F)F` the outcome was “inactive”. In the case of `C[Si](C)(C)C(F)(F)C(F)(F)C(F)(F)F`, the outcome is reported as “inactive”. For `O=C(O)C(F)(OC(F)(F)C(F)(OC(F)(F)C(F)(OC(F)(F)C(F)(F)C(F)(F)F)C(F)(F)F)C(F)(F)F)C(F)(F)F` (centres undefined), the outcome was “inactive”. For `Cc1ccc(S(=O)(=O)OCC(F)(F)C(F)(F)C(F)(F)C(F)(F)C(F)(F)C(F)F)cc1`, the outcome was “inactive”. For `CNS(=O)(=O)C(F)(F)C(F)(F)C(F)(F)C(F)(F)C(F)(F)C(F)(F)C(F)(F)C(F)(F)F`, the outcome was “inactive”. With `O=C(O)C(F)(F)C(F)(F)C(F)(F)OC(F)(F)F` the outcome was “inactive”. In the case of `OCCCC(F)(F)C(F)(F)C(F)(F)F`, the outcome is reported as “inactive”. In the case of `O=C(Cl)C(F)(F)C(F)(F)C(F)(F)C(=O)Cl`, the outcome is reported as “inactive”. In the case of `NS(=O)(=O)C(F)(F)C(F)(F)C(F)(F)C(F)(F)C(F)(F)C(F)(F)F`, the outcome is reported as “inactive”. With `C=CC(=O)OCC(F)(F)C(F)(F)C(F)(F)C(F)(F)C(F)(F)C(F)(F)C(F)(F)F` the outcome was “inactive”. For `OCC(F)(F)C(F)(F)C(F)(F)F`, the outcome was “inactive”. With `C=CC(F)(F)C(F)(F)C(F)(F)C(F)(F)C(F)(F)C(F)(F)C(F)(F)C(F)(F)F` the outcome was “inactive”. In the case of `OCC(F)(F)C(F)(F)C(F)(F)C(F)F`, the outcome is reported as “inactive”. With `OC(O)C(F)(F)C(F)(F)F` the outcome was “inactive”. For `OCC(F)(F)C(F)(F)C(F)(F)C(F)(F)C(F)(F)C(F)(F)F`, the outcome was “inactive”. For `CCCCCCCCC(F)(F)C(F)(F)C(F)(F)C(F)(F)C(F)(F)C(F)(F)F`, the outcome was “inactive”. For `NC(=O)C(F)(F)C(F)(F)C(F)(F)C(F)F`, the outcome was “inactive”. In the case of `C=CC(=O)OCC(F)(F)C(F)(F)C(F)(F)C(F)(F)COC(=O)C=C`, the outcome is reported as “inactive”. In the case of `O=C(O)CCC(F)(F)C(F)(F)C(F)(F)C(F)(F)C(F)(F)F`, the outcome is reported as “inactive”. In the case of `CN(CCO)S(=O)(=O)C(F)(F)C(F)(F)C(F)(F)C(F)(F)C(F)(F)C(F)(F)C(F)(F)C(F)(F)F`, the outcome is reported as “inactive”. In the case of `OCC(O)CC(F)(F)C(F)(F)C(F)(F)C(F)(F)C(F)(F)C(F)(F)C(F)(F)C(F)(F)F` (centres undefined), the outcome is reported as “inactive”. For `OCC(F)(F)C(F)(F)C(F)(F)C(F)(F)C(F)(F)C(F)(F)C(F)(F)C(F)(F)C(F)(F)C(F)(F)C(F)(F)F`, the outcome was “inactive”. For `O=C(O)C(F)(F)C(F)(F)C(F)(F)C(F)(F)F`, the outcome was “inactive”. With `NC(=O)C(F)(F)C(F)(F)C(F)(F)F` the outcome was “inactive”. With `O=C(O)C(F)(F)C(F)(F)C(F)(F)OC(F)(C(F)(F)F)C(F)(F)F` the outcome was “inactive”. With `O=C(O)C(F)(F)C(F)(F)C(F)(F)C(F)(F)C(F)(F)C(F)(F)C(F)(F)C(F)(F)C(F)(F)C(F)(F)C(F)(F)C(F)(F)C(F)(F)F` the outcome was “inactive”. With `OCC(O)CC(F)(F)C(F)(F)C(F)(F)C(F)(F)F` (centres undefined) the outcome was “inactive”.

From PubChem BioAssay (EPA / NIEHS)
